{"source": "PubChem BioAssay AID1159580", "about": "(chemical genetic matrix, 2015)", "assay": "chemical genetic growth profiling, strain panel (AID 1159580);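 also: tested at 20 µM; growth read once vehicle control cultures reached saturation at 30 °C; 1 = growth at the plate median or of vehicle wells; lower values mean less growth of the strain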", "conditions": "growth OD", "note": "Hit rate of the full screen: of about 5,500 compounds, about 2,000 (36%) were called active. Roughly 18% stayed inconclusive and do not appear here. The list shows a part of the results. Values without a mark were called inactive. Rule as the data show it: active = normalized growth mostly below about 0.91 (no sharp cut-off); inconclusive = no clear call, values can overlap the other calls; inactive = mostly above about 0.92.", "data": [{"smiles": "C=CCc1cc(OC)c2c(c1OC)OCO2", "values": [{"measurement": "normalized growth", "setting": "S. cerevisiae deletion strains, locus YJR075W, strain HOC1, stronger effect = lower value", "result": 0.928}, {"measurement": "normalized growth", "setting": "S. cerevisiae deletion strains, locus YKL009W, strain mrt4, stronger effect = lower value", "result": 0.953}, {"measurement": "normalized growth", "setting": "S. cerevisiae deletion strains, locus YKL068W, stronger effect = lower value", "result": "0.94 (active)"}, {"measurement": "normalized growth", "setting": "S. cerevisiae deletion strains, locus YKL085W, strain MDH1 (second series), stronger effect = lower value", "result": 0.939}, {"measurement": "normalized growth", "setting": "S. cerevisiae deletion strains, locus YKL085W, strain MDH1, stronger effect = lower value", "result": 0.939}, {"measurement": "normalized growth", "setting": "S. cerevisiae deletion strains, locus YKL160W, strain elf1, stronger effect = lower value", "result": 0.915}, {"measurement": "normalized growth", "setting": "S. cerevisiae deletion strains, locus YKL190W, strain CNB1, stronger effect = lower value", "result": 0.964}, {"measurement": "normalized growth", "setting": "S. cerevisiae deletion strains, locus YKR001C, strain vps1, stronger effect = lower value", "result": 0.953}, {"measurement": "normalized growth", "setting": "S. cerevisiae deletion strains, locus YKR026C, strain gcn3, stronger effect = lower value", "result": "0.909 (active)"}, {"measurement": "normalized growth", "setting": "S. cerevisiae deletion strains, locus YKR091W, strain srl3, stronger effect = lower value", "result": "0.922 (active)"}, {"measurement": "normalized growth", "setting": "S. cerevisiae deletion strains, locus YLL001W, strain dnm1, stronger effect = lower value", "result": 0.96}, {"measurement": "normalized growth", "setting": "S. cerevisiae deletion strains, locus YLL026W, stronger effect = lower value", "result": "0.923 (active)"}, {"measurement": "normalized growth", "setting": "S. cerevisiae deletion strains, locus YLL041C, strain sdh2, stronger effect = lower value", "result": 0.947}, {"measurement": "normalized growth", "setting": "S. cerevisiae deletion strains, locus YLR027C, strain aat2, stronger effect = lower value", "result": 0.941}, {"measurement": "normalized growth", "setting": "S. cerevisiae deletion strains, locus YLR039C, strain RIC1, stronger effect = lower value", "result": 1.03}, {"measurement": "normalized growth", "setting": "S. cerevisiae deletion strains, locus YLR058C, strain SHM2, stronger effect = lower value", "result": 0.976}, {"measurement": "normalized growth", "setting": "S. cerevisiae deletion strains, locus YLR102C, strain apc9, stronger effect = lower value", "result": "0.923 (active)"}, {"measurement": "normalized growth", "setting": "S. cerevisiae deletion strains, locus YLR113W, strain HOG1, stronger effect = lower value", "result": 0.957}, {"measurement": "normalized growth", "setting": "S. cerevisiae deletion strains, locus YLR221C, strain rsa3, stronger effect = lower value", "result": 0.948}, {"measurement": "normalized growth", "setting": "S. cerevisiae deletion strains, locus YLR258W, strain gsy2, stronger effect = lower value", "result": 0.941}, {"measurement": "normalized growth", "setting": "S. cerevisiae deletion strains, locus YLR262C, strain YPT6 (second series), stronger effect = lower value", "result": 0.903}, {"measurement": "normalized growth", "setting": "S. cerevisiae deletion strains, locus YLR262C, strain YPT6, stronger effect = lower value", "result": 1.06}, {"measurement": "normalized growth", "setting": "S. cerevisiae deletion strains, locus YLR268W, strain sec22, stronger effect = lower value", "result": 1.01}, {"measurement": "normalized growth", "setting": "S. cerevisiae deletion strains, locus YLR320W, strain mms22, stronger effect = lower value", "result": "0.666 (active)"}, {"measurement": "normalized growth", "setting": "S. cerevisiae deletion strains, locus YLR330W, strain CHS5, stronger effect = lower value", "result": 0.967}, {"measurement": "normalized growth", "setting": "S. cerevisiae deletion strains, locus YLR342W, strain FKS1 (second series), stronger effect = lower value", "result": 0.953}, {"measurement": "normalized growth", "setting": "S. cerevisiae deletion strains, locus YLR342W, strain FKS1, stronger effect = lower value", "result": 0.932}, {"measurement": "normalized growth", "setting": "S. cerevisiae deletion strains, locus YLR357W, strain rsc2, stronger effect = lower value", "result": 1.07}, {"measurement": "normalized growth", "setting": "S. cerevisiae deletion strains, locus YLR370C, strain arc18, stronger effect = lower value", "result": 0.924}, {"measurement": "normalized growth", "setting": "S. cerevisiae deletion strains, locus YLR371W, strain rom2, stronger effect = lower value", "result": 0.943}, {"measurement": "normalized growth", "setting": "S. cerevisiae deletion strains, locus YLR384C, strain iki3, stronger effect = lower value", "result": 0.935}, {"measurement": "normalized growth", "setting": "S. cerevisiae deletion strains, locus YLR418C, strain cdc73, stronger effect = lower value", "result": 0.938}, {"measurement": "normalized growth", "setting": "S. cerevisiae deletion strains, locus YML016C, strain PPZ1, stronger effect = lower value", "result": 0.988}, {"measurement": "normalized growth", "setting": "S. cerevisiae deletion strains, locus YML032C, strain rad52, stronger effect = lower value", "result": 0.987}, {"measurement": "normalized growth", "setting": "S. cerevisiae deletion strains, locus YML120C, strain ndi1, stronger effect = lower value", "result": 0.969}, {"measurement": "normalized growth", "setting": "S. cerevisiae deletion strains, locus YML124C, strain tub3, stronger effect = lower value", "result": "0.931 (active)"}, {"measurement": "normalized growth", "setting": "S. cerevisiae deletion strains, locus YMR058W, strain fet3, stronger effect = lower value", "result": 0.951}, {"measurement": "normalized growth", "setting": "S. cerevisiae deletion strains, locus YMR078C, strain ctf18, stronger effect = lower value", "result": 0.943}, {"measurement": "normalized growth", "setting": "S. cerevisiae deletion strains, locus YMR125W, strain sto1, stronger effect = lower value", "result": 0.896}, {"measurement": "normalized growth", "setting": "S. cerevisiae deletion strains, locus YMR129W, stronger effect = lower value", "result": "0.921 (active)"}, {"measurement": "normalized growth", "setting": "S. cerevisiae deletion strains, locus YMR205C, strain PFK2, stronger effect = lower value", "result": "0.83 (active)"}, {"measurement": "normalized growth", "setting": "S. cerevisiae deletion strains, locus YMR223W, strain ubp8, stronger effect = lower value", "result": 0.935}, {"measurement": "normalized growth", "setting": "S. cerevisiae deletion strains, locus YMR231W, strain pep5, stronger effect = lower value", "result": 1}, {"measurement": "normalized growth", "setting": "S. cerevisiae deletion strains, locus YMR263W, strain SAP30, stronger effect = lower value", "result": 0.94}, {"measurement": "normalized growth", "setting": "S. cerevisiae deletion strains, locus YMR307W, strain GAS1, stronger effect = lower value", "result": 0.987}, {"measurement": "normalized growth", "setting": "S. cerevisiae deletion strains, locus YNL067W, strain RPL9B, stronger effect = lower value", "result": 0.921}, {"measurement": "normalized growth", "setting": "S. cerevisiae deletion strains, locus YNL071W, strain lat1, stronger effect = lower value", "result": "0.737 (active)"}, {"measurement": "normalized growth", "setting": "S. cerevisiae deletion strains, locus YNL128W, strain TEP1, stronger effect = lower value", "result": 0.971}, {"measurement": "normalized growth", "setting": "S. cerevisiae deletion strains, locus YNL153C, strain GIM3, stronger effect = lower value", "result": 0.97}, {"measurement": "normalized growth", "setting": "S. cerevisiae deletion strains, locus YNL183C, strain NPR1, stronger effect = lower value", "result": 0.916}, {"measurement": "normalized growth", "setting": "S. cerevisiae deletion strains, locus YNL209W, strain ssb2, stronger effect = lower value", "result": 0.962}, {"measurement": "normalized growth", "setting": "S. cerevisiae deletion strains, locus YNL233W, strain BNI4, stronger effect = lower value", "result": "0.835 (active)"}, {"measurement": "normalized growth", "setting": "S. cerevisiae deletion strains, locus YNL248C, strain rpa49, stronger effect = lower value", "result": 0.969}, {"measurement": "normalized growth", "setting": "S. cerevisiae deletion strains, locus YNL250W, strain rad50, stronger effect = lower value", "result": 0.967}, {"measurement": "normalized growth", "setting": "S. cerevisiae deletion strains, locus YNL271C, strain bni1, stronger effect = lower value", "result": 0.929}, {"measurement": "normalized growth", "setting": "S. cerevisiae deletion strains, locus YNL298W, strain CLA4, stronger effect = lower value", "result": 0.96}, {"measurement": "normalized growth", "setting": "S. cerevisiae deletion strains, locus YNL307C, strain MCK1, stronger effect = lower value", "result": "0.862 (active)"}, {"measurement": "normalized growth", "setting": "S. cerevisiae deletion strains, locus YNL322C, strain KRE1 (second series), stronger effect = lower value", "result": 0.933}, {"measurement": "normalized growth", "setting": "S. cerevisiae deletion strains, locus YNL322C, strain KRE1, stronger effect = lower value", "result": 0.961}, {"measurement": "normalized growth", "setting": "S. cerevisiae deletion strains, locus YNR049C, strain mso1, stronger effect = lower value", "result": 0.942}, {"measurement": "normalized growth", "setting": "S. cerevisiae deletion strains, locus YNR052C, strain pop2, stronger effect = lower value", "result": 0.984}, {"measurement": "normalized growth", "setting": "S. cerevisiae deletion strains, locus YOL006C, strain TOP1, stronger effect = lower value", "result": 0.589}, {"measurement": "normalized growth", "setting": "S. cerevisiae deletion strains, locus YOL012C, strain htz1", "result": 1.06}, {"measurement": "normalized growth", "setting": "S. cerevisiae deletion strains, locus YOL147C, strain pex11, stronger effect = lower value", "result": 0.943}, {"measurement": "normalized growth", "setting": "S. cerevisiae deletion strains, locus YOR001W, strain rrp6, stronger effect = lower value", "result": 0.949}, {"measurement": "normalized growth", "setting": "S. cerevisiae deletion strains, locus YOR061W, strain CKA2, stronger effect = lower value", "result": 0.981}, {"measurement": "normalized growth", "setting": "S. cerevisiae deletion strains, locus YOR069W, strain VPS5, stronger effect = lower value", "result": 0.99}, {"measurement": "normalized growth", "setting": "S. cerevisiae deletion strains, locus YOR070C, strain gyp1, stronger effect = lower value", "result": 0.982}, {"measurement": "normalized growth", "setting": "S. cerevisiae deletion strains, locus YOR080W, strain dia2, stronger effect = lower value", "result": 0.991}, {"measurement": "normalized growth", "setting": "S. cerevisiae deletion strains, locus YOR083W, strain WHI5, stronger effect = lower value", "result": 0.951}, {"measurement": "normalized growth", "setting": "S. cerevisiae deletion strains, locus YOR106W, strain vam3, stronger effect = lower value", "result": 0.956}, {"measurement": "normalized growth", "setting": "S. cerevisiae deletion strains, locus YOR136W, strain idh2, stronger effect = lower value", "result": 0.974}, {"measurement": "normalized growth", "setting": "S. cerevisiae deletion strains, locus YOR144C, strain elg1, stronger effect = lower value", "result": 0.952}, {"measurement": "normalized growth", "setting": "S. cerevisiae deletion strains, locus YOR184W, strain ser1, stronger effect = lower value", "result": "0.872 (active)"}, {"measurement": "normalized growth", "setting": "S. cerevisiae deletion strains, locus YOR231W, strain MKK1, stronger effect = lower value", "result": 0.999}, {"measurement": "normalized growth", "setting": "S. cerevisiae deletion strains, locus YOR265W, strain rbl2, stronger effect = lower value", "result": 0.967}, {"measurement": "normalized growth", "setting": "S. cerevisiae deletion strains, locus YOR270C, strain vph1, stronger effect = lower value", "result": 0.841}, {"measurement": "normalized growth", "setting": "S. cerevisiae deletion strains, locus YOR290C, strain snf2, stronger effect = lower value", "result": 0.926}, {"measurement": "normalized growth", "setting": "S. cerevisiae deletion strains, locus YOR316C, strain cot1, stronger effect = lower value", "result": 0.929}, {"measurement": "normalized growth", "setting": "S. cerevisiae deletion strains, locus YPL051W, strain arl3, stronger effect = lower value", "result": 0.998}, {"measurement": "normalized growth", "setting": "S. cerevisiae deletion strains, locus YPL055C, strain LGE1, stronger effect = lower value", "result": 0.908}, {"measurement": "normalized growth", "setting": "S. cerevisiae deletion strains, locus YPL078C, strain atp4, stronger effect = lower value", "result": 0.906}, {"measurement": "normalized growth", "setting": "S. cerevisiae deletion strains, locus YPL106C, strain sse1, stronger effect = lower value", "result": 0.987}, {"measurement": "normalized growth", "setting": "S. cerevisiae deletion strains, locus YPL240C, strain hsp82, stronger effect = lower value", "result": "0.927 (active)"}, {"measurement": "normalized growth", "setting": "S. cerevisiae deletion strains, locus YPL241C, strain CIN2, stronger effect = lower value", "result": 0.967}, {"measurement": "normalized growth", "setting": "S. cerevisiae deletion strains, locus YPL256C, strain CLN2, stronger effect = lower value", "result": 0.977}, {"measurement": "normalized growth", "setting": "S. cerevisiae deletion strains, locus YPR119W, strain clb2, stronger effect = lower value", "result": "0.926 (active)"}, {"measurement": "normalized growth", "setting": "S. cerevisiae deletion strains, locus YPR141C, strain kar3, stronger effect = lower value", "result": 0.94}, {"measurement": "normalized growth", "setting": "S. cerevisiae deletion strains, locus YPR163C, strain tif3, stronger effect = lower value", "result": 0.968}, {"measurement": "normalized growth", "setting": "S. cerevisiae deletion strains, locus YPR167C, strain met16, stronger effect = lower value", "result": 0.939}, {"measurement": "normalized growth", "setting": "S. cerevisiae deletion strains, strain wtn01, stronger effect = lower value", "result": 0.933}, {"measurement": "normalized growth", "setting": "S. cerevisiae strains, strain wild type, stronger effect = lower value", "result": 0.999}]}]}
